Among all 21,000 compounds or so, about 110 (0.52%) were called active.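 Rule for the calls: active = most replicate scores above 10, or exactly half above 10 with mean activity above 10; inconclusive = mean activity below 10 while half the replicates exceed 10; inactive = most replicate scores below 10.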 The entries come from a sample that favours actives as a whole.

A short description of this assay: caspase activation in A1-primed MEFs – cell-based, CaspaseGlo luminescence, A1 inhibitor project, primary screen (AID 2241).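 Note: effector caspase 3 and 7 activity cleaving a DEVD luciferin substrate.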 The conditions noted are these: MEF A1-2A-BIM cells, caspase-Glo luminescence, 3 h; hits give high values; percent of clofoctol signal, DMSO as zero; concentration not given here.
Turning to `CN[C@@H]1C[C@H]2O[C@@](C)([C@@H]1OC)n1c3ccccc3c3c4c(c5c6ccccc6n2c5c31)C(=O)NC4`, the caspase activation is 81% (active).
The value for `CCN(CC)C(=O)c1ccc(N(Cc2ccccc2Cl)S(C)(=O)=O)cc1` was -0.556% (inactive).
To `C[C@H]1O[C@@H](O[C@H]2CC[C@]3(CO)C4CC[C@]5(C)[C@@H](C6=CC(=O)OC6)CC[C@]5(O)[C@@H]4CC[C@H]3C2)[C@H](O)[C@H](O)[C@@H]1O[C@@H]1O[C@H](CO)[C@@H](O)[C@H](O)[C@H]1O` (stereo not given in full) belongs -0.142% (inactive); to `Cc1ccc(CSc2nnc(OC(=O)N(C)C)n2-c2cccc(Cl)c2)cc1`, -0.0343% (inactive).
To `CC1N=C(c2ccccc2)c2ccccc2N(CCCOc2ccc(F)cc2)C1=O` (stereo not given) belongs -0.726% (inactive).

The record behind these values is PubChem BioAssay AID2241 (Broad Institute, 2010).
